Source: ChEMBL document CHEMBL1961873, “Compounds: GSK PKIS; Assays: Nanosyn kinase panel” (2012)

Experiments:
[1] = biological target: 5'-AMP-activated protein kinase catalytic subunit alpha-2 (Homo sapiens) (UniProt P54646); conditions: at 1 µM
[2] = biological target: T1, NUAK family SNF1-like kinase 1 (Homo sapiens) (UniProt O60285); conditions: at 0.1 µM
T1 sequence (whole entry): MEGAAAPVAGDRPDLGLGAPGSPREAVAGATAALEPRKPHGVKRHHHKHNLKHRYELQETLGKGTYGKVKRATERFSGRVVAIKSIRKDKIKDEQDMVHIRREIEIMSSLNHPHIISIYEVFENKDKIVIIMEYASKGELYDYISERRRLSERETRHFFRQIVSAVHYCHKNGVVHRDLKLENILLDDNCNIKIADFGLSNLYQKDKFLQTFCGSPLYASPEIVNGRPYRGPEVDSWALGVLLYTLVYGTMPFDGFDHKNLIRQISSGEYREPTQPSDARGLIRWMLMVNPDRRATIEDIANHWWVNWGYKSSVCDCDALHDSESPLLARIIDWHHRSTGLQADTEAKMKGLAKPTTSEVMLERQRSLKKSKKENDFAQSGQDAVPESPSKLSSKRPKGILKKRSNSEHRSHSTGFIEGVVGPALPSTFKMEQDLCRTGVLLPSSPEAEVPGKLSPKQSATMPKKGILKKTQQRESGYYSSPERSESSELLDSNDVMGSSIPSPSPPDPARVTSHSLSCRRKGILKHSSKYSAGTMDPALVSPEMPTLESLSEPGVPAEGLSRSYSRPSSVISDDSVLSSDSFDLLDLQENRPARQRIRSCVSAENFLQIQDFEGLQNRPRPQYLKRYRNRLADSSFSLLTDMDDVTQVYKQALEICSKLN

[3] = biological target: T1, NUAK family SNF1-like kinase 1 (Homo sapiens); conditions: at 1 µM
[4] = biological target: T2, Serine/threonine-protein kinase BRSK1 (Homo sapiens) (UniProt Q8TDC3); conditions: at 0.1 µM
T2 sequence (whole entry): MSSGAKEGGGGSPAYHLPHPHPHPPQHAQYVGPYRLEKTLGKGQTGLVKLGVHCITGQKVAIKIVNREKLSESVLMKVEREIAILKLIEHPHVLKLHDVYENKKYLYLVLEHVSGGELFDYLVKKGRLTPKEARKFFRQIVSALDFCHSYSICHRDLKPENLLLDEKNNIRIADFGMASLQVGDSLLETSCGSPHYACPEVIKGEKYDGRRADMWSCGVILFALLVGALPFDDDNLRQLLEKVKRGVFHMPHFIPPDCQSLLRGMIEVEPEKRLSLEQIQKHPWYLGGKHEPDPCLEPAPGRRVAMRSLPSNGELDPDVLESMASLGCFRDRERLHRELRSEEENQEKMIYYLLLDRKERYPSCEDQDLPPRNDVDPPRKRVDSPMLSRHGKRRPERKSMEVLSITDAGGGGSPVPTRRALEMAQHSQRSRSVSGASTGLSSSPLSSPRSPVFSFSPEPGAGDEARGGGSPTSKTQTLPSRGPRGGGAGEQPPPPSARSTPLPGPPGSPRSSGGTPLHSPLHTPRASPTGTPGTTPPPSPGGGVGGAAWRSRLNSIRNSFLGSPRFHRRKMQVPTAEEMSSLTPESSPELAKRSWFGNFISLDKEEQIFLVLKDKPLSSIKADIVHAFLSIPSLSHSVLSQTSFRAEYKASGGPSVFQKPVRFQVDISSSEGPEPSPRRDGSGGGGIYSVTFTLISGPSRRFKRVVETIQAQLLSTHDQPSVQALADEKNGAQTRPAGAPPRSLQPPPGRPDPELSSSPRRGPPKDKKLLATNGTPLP

[5] = biological target: T2, Serine/threonine-protein kinase BRSK1 (Homo sapiens); conditions: at 1 µM
[6] = biological target: T3, Serine/threonine-protein kinase BRSK2 (Homo sapiens) (UniProt Q8IWQ3); conditions: at 0.1 µM
T3 sequence (whole entry): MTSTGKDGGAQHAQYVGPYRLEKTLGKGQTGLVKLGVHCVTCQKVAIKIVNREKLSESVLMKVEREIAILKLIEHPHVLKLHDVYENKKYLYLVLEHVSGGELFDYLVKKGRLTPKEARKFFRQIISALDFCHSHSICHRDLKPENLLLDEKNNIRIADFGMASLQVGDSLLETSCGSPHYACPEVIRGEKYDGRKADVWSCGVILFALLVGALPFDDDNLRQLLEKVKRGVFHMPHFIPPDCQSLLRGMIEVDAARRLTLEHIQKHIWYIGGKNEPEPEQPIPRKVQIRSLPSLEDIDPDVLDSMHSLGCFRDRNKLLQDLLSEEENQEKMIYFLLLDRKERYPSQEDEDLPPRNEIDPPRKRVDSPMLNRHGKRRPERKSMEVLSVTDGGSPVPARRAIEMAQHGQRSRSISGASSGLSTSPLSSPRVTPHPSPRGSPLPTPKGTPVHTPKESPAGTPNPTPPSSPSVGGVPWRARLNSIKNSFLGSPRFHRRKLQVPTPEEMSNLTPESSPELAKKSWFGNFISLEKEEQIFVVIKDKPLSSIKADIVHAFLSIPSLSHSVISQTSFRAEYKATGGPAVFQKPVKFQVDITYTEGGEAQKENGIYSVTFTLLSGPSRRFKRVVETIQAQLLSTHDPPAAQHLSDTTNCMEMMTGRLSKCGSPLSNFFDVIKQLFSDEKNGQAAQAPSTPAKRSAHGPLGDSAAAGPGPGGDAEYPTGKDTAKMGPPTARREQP

[7] = biological target: T3, Serine/threonine-protein kinase BRSK2 (Homo sapiens); conditions: at 1 µM
[8] = biological target: Calcium/calmodulin-dependent protein kinase type 1D (Homo sapiens) (UniProt Q8IU85); conditions: at 0.1 µM
[9] = biological target: Calcium/calmodulin-dependent protein kinase type 1D (Homo sapiens) (UniProt Q8IU85); conditions: at 1 µM
[10] = biological target: Calcium/calmodulin-dependent protein kinase type II subunit alpha (Homo sapiens) (UniProt Q9UQM7); conditions: at 0.1 µM
[11] = biological target: Calcium/calmodulin-dependent protein kinase type II subunit alpha (Homo sapiens) (UniProt Q9UQM7); conditions: at 1 µM
[12] = biological target: Calcium/calmodulin-dependent protein kinase type II subunit delta (Homo sapiens) (UniProt Q13557); conditions: at 0.1 µM
[13] = biological target: Calcium/calmodulin-dependent protein kinase type II subunit delta (Homo sapiens) (UniProt Q13557); conditions: at 1 µM
[14] = biological target: T4, Calcium/calmodulin-dependent protein kinase type IV (Homo sapiens) (UniProt Q16566); conditions: at 0.1 µM
T4 sequence (whole entry): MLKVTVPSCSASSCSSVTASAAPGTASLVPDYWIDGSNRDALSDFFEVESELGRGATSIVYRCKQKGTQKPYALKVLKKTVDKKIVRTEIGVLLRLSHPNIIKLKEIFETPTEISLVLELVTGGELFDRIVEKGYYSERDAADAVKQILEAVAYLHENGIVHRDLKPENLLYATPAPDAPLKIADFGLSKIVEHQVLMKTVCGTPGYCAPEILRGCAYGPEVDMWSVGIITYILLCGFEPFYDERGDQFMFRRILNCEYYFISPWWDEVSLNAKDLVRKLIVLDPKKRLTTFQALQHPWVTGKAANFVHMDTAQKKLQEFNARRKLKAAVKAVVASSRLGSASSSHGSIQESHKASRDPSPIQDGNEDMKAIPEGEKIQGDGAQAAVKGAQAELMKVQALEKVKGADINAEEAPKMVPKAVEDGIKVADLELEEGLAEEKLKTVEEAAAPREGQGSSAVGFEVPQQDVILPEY

[15] = biological target: T4, Calcium/calmodulin-dependent protein kinase type IV (Homo sapiens); conditions: at 1 µM
[16] = biological target: T5, Serine/threonine-protein kinase Chk1 (Homo sapiens) (UniProt O14757); conditions: at 0.1 µM
T5 sequence (whole entry): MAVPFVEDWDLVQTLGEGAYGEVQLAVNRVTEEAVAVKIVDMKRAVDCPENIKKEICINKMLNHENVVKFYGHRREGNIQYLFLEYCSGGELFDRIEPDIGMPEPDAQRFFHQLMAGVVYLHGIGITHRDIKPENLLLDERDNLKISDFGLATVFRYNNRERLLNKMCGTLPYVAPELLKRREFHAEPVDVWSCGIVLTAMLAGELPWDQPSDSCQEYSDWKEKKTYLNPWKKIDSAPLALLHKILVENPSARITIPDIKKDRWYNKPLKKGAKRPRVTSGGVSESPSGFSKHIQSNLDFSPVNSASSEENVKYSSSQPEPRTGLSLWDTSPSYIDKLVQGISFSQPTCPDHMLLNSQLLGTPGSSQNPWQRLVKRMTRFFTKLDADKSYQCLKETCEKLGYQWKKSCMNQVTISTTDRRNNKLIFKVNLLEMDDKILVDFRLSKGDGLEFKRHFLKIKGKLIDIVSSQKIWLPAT

[17] = biological target: T5, Serine/threonine-protein kinase Chk1 (Homo sapiens); conditions: at 1 µM
[18] = biological target: Serine/threonine-protein kinase Chk2 (Homo sapiens) (UniProt O96017); conditions: at 0.1 µM
[19] = biological target: Serine/threonine-protein kinase Chk2 (Homo sapiens) (UniProt O96017); conditions: at 1 µM
[20] = biological target: Death-associated protein kinase 1 (Homo sapiens) (UniProt P53355); conditions: at 0.1 µM;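 also: reported figure is the mean inhibition of DAPK1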
Sequence of Death-associated protein kinase 1 (Homo sapiens) (P53355 whole entry, looked up): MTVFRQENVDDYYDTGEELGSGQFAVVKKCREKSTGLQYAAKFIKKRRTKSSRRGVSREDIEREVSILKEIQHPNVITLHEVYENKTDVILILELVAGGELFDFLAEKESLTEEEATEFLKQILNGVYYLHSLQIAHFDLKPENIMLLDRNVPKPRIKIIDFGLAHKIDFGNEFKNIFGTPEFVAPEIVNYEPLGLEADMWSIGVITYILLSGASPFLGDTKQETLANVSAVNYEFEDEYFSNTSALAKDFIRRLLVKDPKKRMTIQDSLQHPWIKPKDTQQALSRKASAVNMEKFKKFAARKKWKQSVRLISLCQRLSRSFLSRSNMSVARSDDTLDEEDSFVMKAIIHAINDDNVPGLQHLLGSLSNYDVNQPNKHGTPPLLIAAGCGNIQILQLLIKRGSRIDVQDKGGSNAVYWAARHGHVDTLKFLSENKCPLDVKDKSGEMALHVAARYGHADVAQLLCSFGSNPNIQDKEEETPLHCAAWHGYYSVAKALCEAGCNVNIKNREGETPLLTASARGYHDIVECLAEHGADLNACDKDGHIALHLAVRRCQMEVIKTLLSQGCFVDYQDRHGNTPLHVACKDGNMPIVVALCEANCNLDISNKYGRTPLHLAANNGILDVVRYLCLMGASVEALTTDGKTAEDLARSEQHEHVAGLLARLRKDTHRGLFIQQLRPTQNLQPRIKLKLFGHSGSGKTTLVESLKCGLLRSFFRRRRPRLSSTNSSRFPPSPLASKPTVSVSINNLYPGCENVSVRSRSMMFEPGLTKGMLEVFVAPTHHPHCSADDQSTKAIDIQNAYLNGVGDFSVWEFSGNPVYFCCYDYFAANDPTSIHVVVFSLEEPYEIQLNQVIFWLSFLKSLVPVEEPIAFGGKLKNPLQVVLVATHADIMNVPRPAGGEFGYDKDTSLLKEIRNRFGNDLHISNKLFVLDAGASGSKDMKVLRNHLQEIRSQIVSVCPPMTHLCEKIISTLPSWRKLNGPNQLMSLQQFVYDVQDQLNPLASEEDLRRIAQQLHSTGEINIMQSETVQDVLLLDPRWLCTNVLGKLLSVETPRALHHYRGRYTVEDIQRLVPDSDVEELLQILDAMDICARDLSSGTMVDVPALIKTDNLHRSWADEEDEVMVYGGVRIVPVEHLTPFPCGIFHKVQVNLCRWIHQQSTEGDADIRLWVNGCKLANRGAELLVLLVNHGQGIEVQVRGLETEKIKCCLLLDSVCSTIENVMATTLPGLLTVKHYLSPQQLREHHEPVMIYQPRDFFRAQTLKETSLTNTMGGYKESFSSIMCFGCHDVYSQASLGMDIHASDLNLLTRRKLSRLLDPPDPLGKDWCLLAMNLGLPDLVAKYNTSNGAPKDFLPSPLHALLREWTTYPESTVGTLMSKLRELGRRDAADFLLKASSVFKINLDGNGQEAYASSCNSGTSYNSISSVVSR

Sequence of Calcium/calmodulin-dependent protein kinase type II subunit alpha (Homo sapiens) (Q9UQM7 whole entry): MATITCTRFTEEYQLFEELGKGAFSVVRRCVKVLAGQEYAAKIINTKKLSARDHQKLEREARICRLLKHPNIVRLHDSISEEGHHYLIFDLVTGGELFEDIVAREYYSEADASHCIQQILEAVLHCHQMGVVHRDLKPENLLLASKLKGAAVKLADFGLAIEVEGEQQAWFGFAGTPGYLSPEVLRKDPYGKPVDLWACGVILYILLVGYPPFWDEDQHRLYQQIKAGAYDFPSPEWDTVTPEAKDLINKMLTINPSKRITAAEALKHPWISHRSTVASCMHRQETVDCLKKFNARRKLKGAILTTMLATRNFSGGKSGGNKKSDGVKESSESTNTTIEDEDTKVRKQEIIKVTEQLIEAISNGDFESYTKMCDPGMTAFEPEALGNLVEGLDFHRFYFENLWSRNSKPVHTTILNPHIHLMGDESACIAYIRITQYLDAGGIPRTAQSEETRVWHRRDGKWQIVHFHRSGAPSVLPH
Sequence of Serine/threonine-protein kinase Chk2 (Homo sapiens) (O96017 whole entry): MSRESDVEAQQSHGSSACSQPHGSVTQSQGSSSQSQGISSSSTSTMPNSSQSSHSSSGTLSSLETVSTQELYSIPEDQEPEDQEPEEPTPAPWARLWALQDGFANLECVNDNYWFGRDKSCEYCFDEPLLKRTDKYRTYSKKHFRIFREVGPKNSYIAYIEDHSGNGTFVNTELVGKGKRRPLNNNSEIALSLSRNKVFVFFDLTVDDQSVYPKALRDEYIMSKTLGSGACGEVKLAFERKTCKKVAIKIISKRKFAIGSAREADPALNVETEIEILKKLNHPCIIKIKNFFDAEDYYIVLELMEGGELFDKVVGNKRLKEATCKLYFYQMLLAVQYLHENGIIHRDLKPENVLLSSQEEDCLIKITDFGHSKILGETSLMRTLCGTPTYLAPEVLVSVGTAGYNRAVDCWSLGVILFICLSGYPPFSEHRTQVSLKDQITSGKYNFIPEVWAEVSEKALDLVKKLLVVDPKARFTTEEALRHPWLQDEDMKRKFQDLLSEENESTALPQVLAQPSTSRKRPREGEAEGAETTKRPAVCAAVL
Sequence of Calcium/calmodulin-dependent protein kinase type II subunit delta (Homo sapiens) (Q13557 whole entry): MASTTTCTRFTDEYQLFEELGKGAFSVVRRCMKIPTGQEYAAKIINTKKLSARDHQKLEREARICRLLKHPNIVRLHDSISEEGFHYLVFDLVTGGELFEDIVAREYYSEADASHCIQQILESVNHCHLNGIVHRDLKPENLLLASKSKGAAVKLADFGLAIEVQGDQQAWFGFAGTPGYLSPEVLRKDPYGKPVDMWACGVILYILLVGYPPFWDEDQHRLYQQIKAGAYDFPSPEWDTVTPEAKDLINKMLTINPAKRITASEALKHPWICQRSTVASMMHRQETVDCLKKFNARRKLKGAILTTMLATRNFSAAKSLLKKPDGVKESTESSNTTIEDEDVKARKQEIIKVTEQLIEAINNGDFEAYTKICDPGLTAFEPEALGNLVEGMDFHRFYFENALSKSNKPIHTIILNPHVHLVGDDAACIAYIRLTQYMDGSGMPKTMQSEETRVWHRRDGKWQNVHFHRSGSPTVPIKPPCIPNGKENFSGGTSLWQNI
Sequence of Calcium/calmodulin-dependent protein kinase type 1D (Homo sapiens) (Q8IU85 whole entry, looked up): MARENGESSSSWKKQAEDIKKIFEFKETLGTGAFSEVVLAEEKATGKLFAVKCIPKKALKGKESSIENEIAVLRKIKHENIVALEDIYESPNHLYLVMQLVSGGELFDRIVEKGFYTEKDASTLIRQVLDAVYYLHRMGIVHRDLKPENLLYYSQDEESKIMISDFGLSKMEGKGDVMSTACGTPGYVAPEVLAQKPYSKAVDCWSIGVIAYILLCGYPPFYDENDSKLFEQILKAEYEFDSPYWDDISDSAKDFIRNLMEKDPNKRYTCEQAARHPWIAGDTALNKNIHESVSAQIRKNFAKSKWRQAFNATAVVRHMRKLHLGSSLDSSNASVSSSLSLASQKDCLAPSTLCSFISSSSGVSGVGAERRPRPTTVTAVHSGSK
Sequence of 5'-AMP-activated protein kinase catalytic subunit alpha-2 (Homo sapiens) (P54646 whole entry, looked up): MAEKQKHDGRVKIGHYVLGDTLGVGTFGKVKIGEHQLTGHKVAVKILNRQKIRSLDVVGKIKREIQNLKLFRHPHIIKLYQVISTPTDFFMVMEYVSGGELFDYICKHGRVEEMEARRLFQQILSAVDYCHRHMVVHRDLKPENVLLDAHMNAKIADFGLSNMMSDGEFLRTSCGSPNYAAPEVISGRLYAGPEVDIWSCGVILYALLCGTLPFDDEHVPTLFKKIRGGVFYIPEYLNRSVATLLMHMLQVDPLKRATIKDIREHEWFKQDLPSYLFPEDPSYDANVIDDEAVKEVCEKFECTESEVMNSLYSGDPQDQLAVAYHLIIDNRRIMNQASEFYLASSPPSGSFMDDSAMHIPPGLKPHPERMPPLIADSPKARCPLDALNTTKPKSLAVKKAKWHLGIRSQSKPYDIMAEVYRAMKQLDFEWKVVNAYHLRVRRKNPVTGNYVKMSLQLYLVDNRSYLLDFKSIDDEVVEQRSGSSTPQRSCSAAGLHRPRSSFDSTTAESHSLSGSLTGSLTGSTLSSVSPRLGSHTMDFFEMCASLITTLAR

## COc1cc(N2CCN(C(C)C)CC2)ccc1Nc1nc(Nc2cccc(F)c2C(=O)O)c2cc[nH]c2n1
[1]
  inhibition: 2.95%
[2]
  inhibition: 5.3%
[3]
  inhibition: 5.91%
[4]
  inhibition: -0.39%
[5]
  inhibition: 0.33%
[6]
  inhibition: 1.72%
[7]
  inhibition: 3.39%
[8]
  inhibition: -0.23%
[9]
  inhibition: 4.47%
[10]
  inhibition: 3.99%
[11]
  inhibition: 4.14%
[12]
  inhibition: 3.26%
[13]
  inhibition: 6.33%
[14]
  inhibition: -2.13%
[15]
  inhibition: -1.74%
[16]
  inhibition: 1.97%
[17]
  inhibition: 6.1%
[18]
  inhibition: 4.99%
[19]
  inhibition: 26.3%
[20]
  inhibition: 3.88%

## CNC(=O)c1sc(-n2cnc3cc(OC)c(OC)cc32)cc1OCc1ccccc1C(F)(F)F
[1]
  inhibition: -1.59%
[2]
  inhibition: 0.7%
[3]
  inhibition: 6.22%
[4]
  inhibition: 0.35%
[5]
  inhibition: 4.45%
[6]
  inhibition: 4.29%
[7]
  inhibition: 4.88%
[8]
  inhibition: 0.71%
[9]
  inhibition: -0.22%
[10]
  inhibition: 2.98%
[11]
  inhibition: -0.49%
[12]
  inhibition: 3.02%
[13]
  inhibition: 0.51%
[14]
  inhibition: 0.67%
[15]
  inhibition: -0.52%
[16]
  inhibition: 2.9%
[17]
  inhibition: 3.46%
[18]
  inhibition: 2.9%
[19]
  inhibition: 2.7%
[20]
  inhibition: 5.53%

## COc1ccccc1-c1cc(/C=C2\C(=O)Nc3ncc(Br)cc32)cc(Br)c1O
[1]
  inhibition: 7.88%
[2]
  inhibition: 4.1%
[3]
  inhibition: 6.09%
[4]
  inhibition: 4.73%
[5]
  inhibition: 5.82%
[6]
  inhibition: 5.97%
[7]
  inhibition: 4.72%
[8]
  inhibition: 0.1%
[9]
  inhibition: 1.73%
[10]
  inhibition: 4.16%
[11]
  inhibition: 5.91%
[12]
  inhibition: 4.86%
[13]
  inhibition: 7.42%
[14]
  inhibition: 0.86%
[15]
  inhibition: 1.67%
[16]
  inhibition: 2.44%
[17]
  inhibition: 3.84%
[18]
  inhibition: 4.82%
[19]
  inhibition: 6.73%
[20]
  inhibition: 0.98%
